# According to the supplement of paper PMC8728848:
# This is one part of a sample in which the strongest signals are shown more often than they occur.
# Tests used:
# Test in all cases: glycan array binding signal (z-score within array); higher = stronger binding
# Conditions in all cases: glycan notation: IUPAC condensed, linker removed
# Fuc(a1-2)Gal(b1-3)GalNAc = target: Fuc(a1-2)Gal(b1-3)GalNAc
# How it was run: (§1)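 The Consortium for Functional Glycomics database supplied 3228 glycan arrays, of which those lacking an available protein sequence were dropped. The binding signal, a within-array Z-score, was averaged across arrays of the same protein sequence and across linkers. Negative scores can be read as non-binding.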
# [1] = target: Fuc(a1-2)Gal(b1-3)GalNAc(b1-4)[Neu5Ac(a2-3)]Gal(b1-4)Glc
# How it was run: as §1
# [2] = target: Fuc(a1-2)Gal(b1-3)GlcNAc(b1-2)Man(a1-3)[Fuc(a1-2)Gal(b1-3)GlcNAc(b1-2)Man(a1-6)]Man(b1-4)GlcNAc(b1-4)GlcNAc
# How it was run: as §1
# [3] = target: Fuc(a1-2)Gal(b1-4)GlcNAc(b1-3)Gal(b1-4)GlcNAc
# How it was run: as §1
# [4] = target: Fuc(a1-2)Gal(b1-4)[Fuc(a1-3)]GlcNAc
# How it was run: as §1
# [5] = target: Fuc(a1-2)Gal(b1-4)[Fuc(a1-3)]GlcNAc(b1-3)Gal(b1-4)[Fuc(a1-3)]GlcNAc
# How it was run: as §1
# [6] = target: Fuc(a1-2)[Gal(a1-3)]Gal(b1-3)GalNAc(b1-3)Gal(a1-4)Gal(b1-4)Glc
# How it was run: as §1
# [7] = target: Fuc(a1-2)[Gal(a1-3)]Gal(b1-3)GlcNAc(b1-3)GalNAc
# How it was run: as §1
# [8] = target: Fuc(a1-2)[Gal(a1-3)]Gal(b1-4)[Fuc(a1-3)]Glc
# How it was run: as §1
# [9] = target: Fuc(a1-2)[GalNAc(a1-3)]Gal
# How it was run: as §1
# [10] = target: Fuc(a1-2)[GalNAc(a1-3)]Gal(b1-4)GlcNAc(b1-2)Man
# How it was run: as §1
# [11] = target: Fuc(a1-3)[Gal(b1-4)]GlcNAc(b1-3)Gal(b1-3)[Fuc(a1-4)]GlcNAc
# How it was run: as §1
# Gal(a1-3)Gal(b1-4)GlcNAc = target: Gal(a1-3)Gal(b1-4)GlcNAc
# How it was run: as §1
# [12] = target: Gal(a1-3)Gal(b1-4)GlcNAc(b1-2)Man
# How it was run: as §1
# Gal(a1-4)Gal(b1-4)GlcNAc = target: Gal(a1-4)Gal(b1-4)GlcNAc
# How it was run: as §1
# [13] = target: Gal(a1-4)Gal(b1-4)GlcNAc(b1-2)Man(a1-3)[Gal(a1-4)Gal(b1-4)GlcNAc(b1-2)Man(a1-6)]Man(b1-4)GlcNAc(b1-4)GlcNAc
# How it was run: as §1
# [14] = target: Gal(b1-3)GlcNAc(b1-2)Man(a1-3)[GlcNAc(b1-4)][Gal(b1-3)GlcNAc(b1-2)Man(a1-6)]Man(b1-4)GlcNAc(b1-4)GlcNAc
# How it was run: as §1
# [15] = target: Gal(b1-3)GlcNAc(b1-2)[Gal(b1-3)GlcNAc(b1-6)]Man(a1-6)[Gal(b1-3)GlcNAc(b1-2)Man(a1-3)]Man(b1-4)GlcNAc(b1-4)GlcNAc
# How it was run: as §1
# [16] = target: Gal(b1-3)GlcNAc(b1-3)GalNAc
# How it was run: as §1
# [17] = target: Gal(b1-3)[Fuc(a1-4)]GlcNAc(b1-2)Man(a1-3)[Gal(b1-3)[Fuc(a1-4)]GlcNAc(b1-2)Man(a1-6)]Man(b1-4)GlcNAc(b1-4)[Fuc(a1-6)]GlcNAc
# How it was run: as §1
# [18] = target: Gal(b1-4)GlcNAc(b1-2)Man(a1-3)[GlcNAc(b1-2)Man(a1-6)]Man(b1-4)GlcNAc(b1-4)GlcNAc
# How it was run: as §1
# [19] = target: Gal(b1-4)GlcNAc(b1-2)[Gal(b1-4)GlcNAc(b1-6)]Man(a1-6)[Gal(b1-4)GlcNAc(b1-2)Man(a1-3)]Man(b1-4)GlcNAc(b1-4)[Fuc(a1-6)]GlcNAc
# How it was run: as §1
# [20] = target: Gal(b1-4)GlcNAc(b1-2)[Gal(b1-4)GlcNAc(b1-6)]Man(a1-6)[GlcNAc(b1-4)][Gal(b1-4)GlcNAc(b1-2)[Gal(b1-4)GlcNAc(b1-4)]Man(a1-3)]Man(b1-4)GlcNAc(b1-4)[Fuc(a1-6)]GlcNAc
# How it was run: as §1
# [21] = target: Gal(b1-4)GlcNAc(b1-3)Gal(b1-4)GlcNAc(b1-3)Gal(b1-4)GlcNAc(b1-3)Gal(b1-4)GlcNAc(b1-2)Man(a1-3)[Gal(b1-4)GlcNAc(b1-3)Gal(b1-4)GlcNAc(b1-3)Gal(b1-4)GlcNAc(b1-3)Gal(b1-4)GlcNAc(b1-2)Man(a1-6)]Man(b1-4)GlcNAc(b1-4)[Fuc(a1-6)]GlcNAc
# How it was run: as §1
# [22] = target: Gal3S(b1-4)[Fuc(a1-3)]Glc6S
# How it was run: as §1
# GalNAc(b1-3)GlcNAc = target: GalNAc(b1-3)GlcNAc
# How it was run: as §1
# GalNAc(b1-4)Gal(b1-4)Glc = target: GalNAc(b1-4)Gal(b1-4)Glc
# How it was run: as §1
# [23] = target: GlcNAc(a1-4)Gal(b1-4)GlcNAc(b1-3)Gal(b1-4)GlcNAc(b1-3)Gal(b1-4)GlcNAc
# How it was run: as §1
# [24] = target: GlcNAc(b1-3)Gal(b1-4)GlcNAc(b1-3)Gal(b1-4)GlcNAc(b1-3)Gal(b1-4)GlcNAc(b1-2)Man(a1-3)[GlcNAc(b1-3)Gal(b1-4)GlcNAc(b1-3)Gal(b1-4)GlcNAc(b1-3)Gal(b1-4)GlcNAc(b1-2)Man(a1-6)]Man(b1-4)GlcNAc(b1-4)[Fuc(a1-6)]GlcNAc
# How it was run: as §1
# [25] = target: GlcNAc(b1-3)Gal(b1-4)GlcNAc(b1-3)Gal(b1-4)GlcNAc(b1-3)Gal(b1-4)GlcNAc(b1-3)Gal(b1-4)GlcNAc(b1-2)Man(a1-3)[GlcNAc(b1-3)Gal(b1-4)GlcNAc(b1-3)Gal(b1-4)GlcNAc(b1-3)Gal(b1-4)GlcNAc(b1-3)Gal(b1-4)GlcNAc(b1-2)Man(a1-6)]Man(b1-4)GlcNAc(b1-4)GlcNAc
# How it was run: as §1
# GlcNAc(b1-3)Man = target: GlcNAc(b1-3)Man
# How it was run: as §1
# [26] = target: GlcNAc(b1-4)GlcNAc(b1-4)GlcNAc(b1-4)GlcNAc(b1-4)GlcNAc
# How it was run: as §1
# Kdn(a2-3)Gal(b1-3)GalNAc = target: Kdn(a2-3)Gal(b1-3)GalNAc
# How it was run: as §1
# [27] = target: Man(a1-3)[Man(a1-6)]Man(a1-6)[Man(a1-3)]Man
# How it was run: as §1
# [28] = target: Neu5Ac(a2-3)Gal(b1-3)GlcNAc(b1-2)Man(a1-3)[Neu5Ac(a2-3)Gal(b1-3)GlcNAc(b1-2)Man(a1-6)]Man(b1-4)GlcNAc(b1-4)GlcNAc
# How it was run: as §1
# [29] = target: Neu5Ac(a2-3)Gal(b1-4)GlcNAc(b1-3)Gal(b1-4)GlcNAc(b1-3)GalNAc
# How it was run: as §1
# [30] = target: Neu5Ac(a2-3)Gal(b1-4)[Fuc(a1-3)]GlcNAc(b1-2)Man
# How it was run: as §1
# [31] = target: Neu5Ac(a2-3)Gal(b1-4)[Fuc(a1-3)]GlcNAc(b1-3)GalNAc
# How it was run: as §1
# [32] = target: Neu5Ac(a2-3)Gal6S(b1-4)GlcNAc
# How it was run: as §1
# [33] = target: Neu5Ac(a2-6)Gal(b1-4)GlcNAc(b1-2)Man(a1-3)[Man(a1-6)]Man(b1-4)GlcNAc(b1-4)GlcNAc
# How it was run: as §1
# [34] = target: Neu5Ac(a2-6)Gal(b1-4)GlcNAc(b1-3)Gal(b1-4)GlcNAc(b1-3)Gal(b1-4)GlcNAc
# How it was run: as §1
# [35] = target: Neu5Ac(a2-6)Gal(b1-4)GlcNAc(b1-3)Gal(b1-4)[Fuc(a1-3)]GlcNAc(b1-3)Gal(b1-4)[Fuc(a1-3)]GlcNAc
# How it was run: as §1
# [36] = target: Neu5Ac(a2-6)Gal(b1-4)GlcNAc(b1-6)[Gal(b1-3)]GalNAc
# How it was run: as §1
# [37] = target: Neu5Ac(a2-8)Neu5Ac(a2-8)Neu5Ac(a2-3)[Gal(b1-3)GalNAc(b1-4)]Gal(b1-4)Glc
# How it was run: as §1
# [38] = target: Neu5Gc(a2-3)Gal(b1-4)GlcNAc(b1-3)Gal(b1-4)GlcNAc(b1-2)Man(a1-3)[Neu5Gc(a2-3)Gal(b1-4)GlcNAc(b1-3)Gal(b1-4)GlcNAc(b1-2)Man(a1-6)]Man(b1-4)GlcNAc(b1-4)GlcNAc
# How it was run: as §1
# [39] = target: Neu5Gc(b2-6)Gal(b1-4)GlcNAc
# How it was run: as §1
binder,measurement,setting,value
"Thrombomodulin Extracellular (Mus musculus), P15306 (protein) MLGIFFLGVLAPASLGLSALAKLQPTGSQCVEHECFALFQGPATFLDASQACQRLQGHLMTVRSSVAADVISLLLSQSSMDLGPWIGLQLPQGCDDPVHLGPLRGFQWVTGDNHTSYSRWARPNDQTAPLCGPLCVTVSTATEAAPGEPAWEEKPCETETQGFLCEFYFTASCRPLTVNTRDPEAAHISSTYNTPFGVSGADFQTLPVGSSAAVEPLGLELVCRAPPGTSEGHWAWEATGAWNCSVENGGCEYLCNRSTNEPRCLCPRDMDLQADGRSCARPVVQSCNELCEHFCVSNAEVPGSYSCMCETGYQLAADGHRCEDVDDCKQGPNPCPQLCVNTKGGFECFCYDGYELVDGECVELLDPCFGSNCEFQCQPVSPTDYRCICAPGFAPKPDEPHKCEMFCNETSCPADCDPNSPTVCECPEGFILDEGSVCTDIDECSQGECFTSECRNFPGSYECICGPDTALAGQISKDCDPIPVREDTKEEEGSGEPPVSPTPGSPTGPPSARPVHSGVLIGISIASLSLVVALLALLCHLRKKQGAARAELEYKCASSAKEVVLQHVRTDRTLQKF",glycan array binding signal (z-score),Fuc(a1-2)Gal(b1-3)GalNAc,-0.717
same,glycan array binding signal (z-score),[1],-0.952
same,glycan array binding signal (z-score),[2],2.48
same,glycan array binding signal (z-score),[3],0.406
same,glycan array binding signal (z-score),[4],-0.221
same,glycan array binding signal (z-score),[5],0.048
same,glycan array binding signal (z-score),[6],1.38
same,glycan array binding signal (z-score),[7],2.8
same,glycan array binding signal (z-score),[8],-1.18
same,glycan array binding signal (z-score),[9],-0.162
same,glycan array binding signal (z-score),[10],1.79
same,glycan array binding signal (z-score),[11],-0.513
same,glycan array binding signal (z-score),Gal(a1-3)Gal(b1-4)GlcNAc,-0.81
same,glycan array binding signal (z-score),[12],-2.66
same,glycan array binding signal (z-score),Gal(a1-4)Gal(b1-4)GlcNAc,-0.239
same,glycan array binding signal (z-score),[13],1.73
same,glycan array binding signal (z-score),[14],0.655
same,glycan array binding signal (z-score),[15],0.399
same,glycan array binding signal (z-score),[16],-0.059
same,glycan array binding signal (z-score),[17],2.94
same,glycan array binding signal (z-score),[18],-1.49
same,glycan array binding signal (z-score),[19],-0.135
same,glycan array binding signal (z-score),[20],-0.329
same,glycan array binding signal (z-score),[21],2.27
same,glycan array binding signal (z-score),[22],2.97
same,glycan array binding signal (z-score),GalNAc(b1-3)GlcNAc,-0.126
same,glycan array binding signal (z-score),GalNAc(b1-4)Gal(b1-4)Glc,3.27
same,glycan array binding signal (z-score),[23],2.52
same,glycan array binding signal (z-score),[24],1.85
same,glycan array binding signal (z-score),[25],-0.332
same,glycan array binding signal (z-score),GlcNAc(b1-3)Man,0.187
same,glycan array binding signal (z-score),[26],1.75
same,glycan array binding signal (z-score),Kdn(a2-3)Gal(b1-3)GalNAc,-0.442
same,glycan array binding signal (z-score),[27],2.92
same,glycan array binding signal (z-score),[28],2.55
same,glycan array binding signal (z-score),[29],-0.036
same,glycan array binding signal (z-score),[30],-1.17
same,glycan array binding signal (z-score),[31],2.09
same,glycan array binding signal (z-score),[32],-0.167
same,glycan array binding signal (z-score),[33],2.56
same,glycan array binding signal (z-score),[34],-0.19
same,glycan array binding signal (z-score),[35],-0.473
same,glycan array binding signal (z-score),[36],-1.23
same,glycan array binding signal (z-score),[37],2.49
same,glycan array binding signal (z-score),[38],1.29
same,glycan array binding signal (z-score),[39],-0.009
